High-throughput results: PubChem BioAssay, National Center for Advancing Translational Sciences (NCATS)
Shown are actives, neighbours in structure and some others; about 12% of the full set was active somewhere.
HP1b binding inh – inhibitors of HP1-beta chromodomain binding to methylated histone tails; P83916; AlphaScreen HP1-beta / biotin-H3K9me3 peptide binding; AID 540317; 390,000 tested, 0.56% active; Potency, µM (doses to about 114 µM), inactives show at the highest dose activity change, negative = inhibition, actives largely listed as inhibitors; also: nearly all actives have a fitted effect of over 70% in size
Target sequence (P83916 whole entry, looked up): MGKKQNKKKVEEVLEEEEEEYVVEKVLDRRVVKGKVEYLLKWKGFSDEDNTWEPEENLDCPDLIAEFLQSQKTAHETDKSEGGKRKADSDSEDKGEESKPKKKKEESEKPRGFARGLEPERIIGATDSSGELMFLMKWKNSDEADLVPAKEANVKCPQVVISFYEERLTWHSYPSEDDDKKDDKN
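HP1-beta protein (50 nM final) preincubated 30 min at room temperature with biotinylated H3(1-18)K9me3 peptide (50 nM) in PBS pH 7.4, 0.01% Tween-20, then compound added for 30 min. AlphaScreen streptavidin donor/nickel chelate acceptor beads (10 ug/mL final), 30 min dark, luminescence read.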
JMJD2A Tudor inh – inhibitors of human JMJD2A Tudor domain | O75164 | AlphaScreen JMJD2A-Tudor / H3K4me3 peptide binding | AID 504339 | Potency, µM (highest dose often 114 µM), for inactives: at the top dose activity change, negative = inhibition, hits mostly inhibitors | 390,000 tested, 4.4% active; also: % is scaled to controls: 0 for no effect and ±100 for the full control effect; nearly all actives have a fitted effect of over 50% in size
Sfp inh – blocks B. subtilis Sfp PPTase activity | Q9F4F7 | Biochemical Sfp PPTase activity, qHTS | Potency, µM, inactives show largest response in the series, negative = inhibition, actives largely listed as inhibitors | 310,000 tested, 3.5% active;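 also: the enzyme is Sfp with the accession as filed and its product quenches rhodamine fluorescence; 0% = enzyme reaction without inhibitor and -100% = no enzyme wells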
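Fluorescence-quenching assay: 15 nM Sfp-PPTase preincubated 15 min at room temperature with compound, then 5 uM rhodamine-CoA and 12.5 uM BHQ-2-labelled YbbR peptide added. Fluorescence (ex 525/em 598 nm) read at start and after 30 min; difference gives rate.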
BAZ2B inh – blocks human BAZ2B; AlphaScreen BAZ2B-H3K14Ac peptide displacement; Potency, µM (titrated, usually from 114 µM), for the others: top-dose activity change, negative = inhibition, usual class: inhibitors; 360,000 tested, 4.4% active; also: % is scaled to controls: 0 for no effect and ±100 for the full control effect; nearly all actives have a fitted effect of over 60% in size
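BAZ2B 50 nM plus b-H3(5-23)K14Ac 50 nM, PBS pH 7.4/0.01% Tween-20, 30 min RT; compound added (max 110 uM), 30 min RT; streptavidin donor/Ni-chelate acceptor beads 10 ug/mL final, 20 min dark; AlphaScreen read.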
G9a inh – G9a (human) methyltransferase inhibition; Q96KQ7; G9a H3K9 monomethylation, AlphaScreen, 2 h; Potency, µM (highest dose often 102 µM), for the others: at the highest dose activity, negative = inhibition, usual class: inhibitors; 350,000 tested, 8.8% active; AID 504332; also: % is scaled to controls: 0 for no effect and ±100 for the full control effect; nearly all actives have a fitted effect of over 75% in size
Target sequence (Q96KQ7 913-1193 limits assumed): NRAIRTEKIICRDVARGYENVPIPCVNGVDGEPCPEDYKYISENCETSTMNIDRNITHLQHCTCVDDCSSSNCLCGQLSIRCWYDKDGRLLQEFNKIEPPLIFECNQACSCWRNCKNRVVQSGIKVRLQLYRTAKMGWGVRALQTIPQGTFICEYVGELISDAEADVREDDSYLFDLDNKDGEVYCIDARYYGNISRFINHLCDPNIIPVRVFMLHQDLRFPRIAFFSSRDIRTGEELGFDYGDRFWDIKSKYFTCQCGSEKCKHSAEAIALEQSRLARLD
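Readings reflect AlphaScreen signal from monomethyl-H3K9 antibody detection. HMT at 20 nM; substrate b-H3K9 500 nM; cofactor SAM 20 uM; 2 h RT reaction; compounds tested as titrations in qHTS with 15 min preincubation.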
* hit, by the source's call; ? = inconclusive; . = not tested or not shown; ! = not active in a repeat; [ ] = remark or other dose. Calls follow the shape of the dose curve; as a rule, active = well fitted curve in the direction sought with a large enough effect; inconclusive = small, poorly fitted or top-dose-only effect, or another doubt; inactive = no such curve, though single readings can be large; an effect the other way counts as inactive or inconclusive. Potency is read from the fitted curve at half-maximal effect.

SMILES	HP1b binding inh	JMJD2A Tudor inh	Sfp inh	BAZ2B inh	G9a inh
CN(C)S(=O)(=O)N1CCC(Oc2ccc(C(=O)N3CCCCCCC3)cc2)CC1	23%	-5%	10%	56µM*	?
Cc1cccc(N2CCN(S(=O)(=O)c3ccc(F)c(C(=O)Nc4ccc(C(C)C)cc4)c3)CC2)c1C	-8%	-22%	.	0%	6%[59 µM]
COc1ccc(OC)c(NC(=O)c2c(NCc3cccs3)sc3c2CCCC3)c1	-15%	40µM*	.	35µM*	?
CCOc1ccc(-c2nnc(SCC(=O)Nc3cc(C)ccc3OC)o2)cc1	55%	-13%	.	-1%	?
Cc1cccc(NC(=O)CSCC(=O)Nc2cccc(S(=O)(=O)N3CCCCCC3)c2)c1	1%	-21%	.	-36%	35µM*
O=[N+]([O-])c1cc([N+](=O)[O-])c(Oc2ccc(Br)cc2Br)cc1NN1CCCCC1	?	10µM*	5%	?	16µM*
Cc1c(NC2=C(Cl)C(=O)N(c3ccccc3Cl)C2=O)c(=O)n(-c2ccccc2)n1C	2%	?	50µM*	-38%	40µM*
Cc1cc(N/N=C/c2cccc(Br)c2)nc2ccccc12	29%	-16%	20µM*	7%	74%[59 µM]
CCOC(=O)c1[nH]c(C)c(C(=O)NCc2cccnc2)c1C	50%	-16%	-1%	13%	35µM*
CCOc1ccccc1NC(=O)C1CCN(S(=O)(=O)c2ccccc2)CC1	16%	-13%	.	0%	-8%[59 µM]
CC(=O)Nc1ccc(Nc2nc(Nc3ccc(Cl)cc3)nc(N3CCOCC3)n2)cc1	3%[57 µM]	-14%[57.1 µM]	.	.	.
CC(=O)N[C@@H](CSC/C=C(\C)CCC=C(C)C)C(=O)O	.	.	45µM*!	.	33%[59 µM]
Cc1cccc(C)c1NC(=O)C1C2C=CC(C2)C1C(=O)O (configuration not stated)	40%	1%	-21%	5%	.
CCC1=NN(C(=O)CCc2ccccc2)C(O)(C(F)(F)F)C1 (configuration not stated)	38%	6%	-10%	1%	25%[0.501 µM]
COc1ccc(N2CCN(c3oc(-c4ccc(COc5cccc(C)c5)o4)nc3C#N)CC2)cc1	19%	?	.	?	?
CCOC(=O)c1ccc(N2C(=O)c3n[nH]c(-c4ccco4)c3C2c2ccc(OCC)cc2)cc1 (configuration not stated)	-24%	?	.	.	-57%[59 µM]
COc1ccc(-c2csc(N3CCN(C(=O)c4ccccc4)CC3)n2)cc1	-18%	?	-22%	?	28µM*
O=C(Nc1ccncc1)c1cccc(S(=O)(=O)N2CCN(c3ccc(F)cc3)CC2)c1	-23%	?	.	?	?
CCOC(=O)CN(C(=O)CSc1nnc(CNc2ccc(C)cc2C)o1)c1ccccc1	-10%	?	-4%	50µM*	-8%[59 µM]
O=c1c2ccccc2oc2nc(-c3ccco3)n(Cc3ccccc3)c(=O)c12	20%	-14%	6%	56µM*	?
COc1ccc2c(c1)c(=O)c(S(=O)(=O)c1ccc(Cl)cc1)cn2C	51%	-3%	.	0%	-2%[59 µM]
CCN1CCN(c2ccc(S(=O)(=O)N3CCCCC3)cc2NC(=O)c2ccc([N+](=O)[O-])s2)CC1	?	?	.	-7%	10µM*
COc1ccccc1C1(CC(=O)N2CCOCC2)CCOC(C(C)C)C1 (configuration not stated)	-7%	-10%[11.4 µM]	-15%	?	50µM*
CCC(C(=O)Nc1cc(Cl)c(OC)cc1OC)c1ccccc1 (configuration not stated)	43%	2%	16%	-3%	4%
CCOc1ccc(N/C(C)=C/C(=O)c2ccc(C)o2)cc1	20%	3%	-4%	?	50µM*
SMILES	HP1b binding inh	JMJD2A Tudor inh	Sfp inh	BAZ2B inh	G9a inh
Cc1ccc(NC(=O)CN(c2ccc(C)cc2)S(=O)(=O)c2cccc3nonc23)cc1	-1%	?	12%	-32%	50µM*
COc1ccc(-c2cc(C(F)(F)F)c3c(=O)n(-c4ccccc4)[nH]c3n2)cc1	-38%	56µM*	-26%	?	13µM*
c1ccc(-c2nc3ccccc3nc2N2CCOCC2)cc1	156%	136%	4%	62%	68%[59 µM]
O=c1c2ccccc2cnn1Cc1n[nH]c(=S)n1-c1ccccc1	28%	25µM*	?	6%	7.9µM*
CC(C)Oc1ccc(C(=O)Nc2nnc3n2CCS3)cc1	29%[57 µM]	-13%	.	-10%	17%[59 µM]
COC(=O)[C@H]1C2CC3c4[nH]c5ccccc5c4CCN3CC2CC[C@@H]1O (some centres not stated)	.	.	12%	.	13%[59 µM]
C/C(=N\NC(=O)c1nnn(-c2nonc2N)c1CN1CCCCCC1)c1ccc(Br)cc1	44%	-7%	4%	-2%	50µM*
